# Rows were chosen to be rich in hits. Some 19% of all compounds tested hit in one or more screens of this group.
# TDP1 cell noCPT = qHTS for Inhibitors of human tyrosyl-DNA phosphodiesterase 1 (TDP1): qHTS in cells in absence of CPT; DT40 Tdp1-/- hTDP1 cells, no CPT, ATP luminescence, 48 h; Potency, µM (highest dose often 46.2 µM), inactives show top-dose activity change, negative = growth inhibition, actives largely listed as inhibitors; 15% of 420,000 active; note: potency is the fitted concentration of half-maximal effect; % is set by controls: 0 for no effect and ±100 for the full control effect; nearly all actives have a fitted effect of over 55% in size
#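 Chicken DT40 Tdp1-/- cells stably complemented with human TDP1 were seeded at 400 cells/well with DMSO in place of 20 nM camptothecin. After compound pinning, cells grew at least 48 hr at 37 °C; viability read by CellTiter-Glo luminescence.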
# MCF10A rereplic = DNA re-replication induction in MCF 10a cells; MCF 10A DNA re-replication, Hoechst nuclear intensity, 48 h; Potency, µM (highest dose often 46.1 µM), without a hit: top-dose activity, positive = re-replication, hits mostly activators; 2.9% of 350,000 active; note: potency is the fitted concentration of half-maximal effect; % of control where 0% means no effect; nearly all actives have a fitted effect of over 50% in size
# TDP1 cell CPT = DT40-hTDP1 cell growth loss with CPT | Potency, µM (doses to about 46.2 µM), inactives show top-dose activity change, negative = growth inhibition, actives largely listed as inhibitors | chicken DT40 Tdp1-/-;hTDP1 cells + 20 nM CPT, ATP luminescence, 48 h | AID 686979 | 12% of 420,000 active; note: potency is the fitted concentration of half-maximal effect; % is set by controls: 0 for no effect and ±100 for the full control effect; nearly all actives have a fitted effect of over 55% in size
#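 Chicken DT40 Tdp1-/- cells complemented with human TDP1, 400 cells/well, exposed to compounds plus 20 nM camptothecin for at least 48 h at 37 C; viability read as ATP content by CellTiter-Glo luminescence.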
# IL1B secr inh = inhibitors of inflammasome signaling (IL-1 beta secretion). AID 743279. activity change, % at 57.5 µM. THP-1 LPS/ATP IL-1B secretion, AlphaLISA, 16 h; stronger effect = lower value. 4.7% of 360,000 active; in the data active = activity change below about -50%; inconclusive = mostly about -30% to -49%; note: % is set by controls: 0 for no effect and ±100 for the full control effect
#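 Secreted IL-1B measured by AlphaLISA bead assay after 16 h compound exposure of THP-1 cells; compounds (final up to 57.5 uM) added 1 h before LPS (250 ng/mL) and ATP (1.25 mM) stimulation; lower signal means less secretion.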
# BCR signal inh = chronic active BCR signaling inhibition | ABC-DLBCL IkBa-CBG/CBR reporter, luminescence ratio, 4 h | Potency, µM (doses to about 46.1 µM), without a hit: top-dose activity change, negative = inhibition, most hits filed as inhibitors | 0.05% of 340,000 active; active = well fitted inhibition curve with a large enough effect in the signal ratio, with a control signal flat, not every such curve was filed as active; inconclusive = small, poorly fitted or top-dose-only effect, or effect the other way, or a change in a side signal; the % refers to the signal ratio;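 note: potency is the fitted concentration of half-maximal effect; plate controls were basal doxycycline-induced cells for no effect and cells given 10 µM MG132 for full effect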
#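 Concentration-response series (up to 46 uM) were applied to TMD8 dual-reporter cells for 4 h at 37C with doxycycline. Green/red ratio, after filter-overlap correction, defined %Activity; red signal alone was normalised to basal cells and zero luminescence.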
# SW480 rerep = inducers of DNA re-replication in SW480 colon cancer cells; 1.8% of 340,000 active; Potency, µM (doses to about 46.1 µM), for inactives: at the top dose re-replication activation, most hits filed as activators; SW480 DNA re-replication, Hoechst DNA content imaging, 48 h; AID 624297; note: potency is the fitted concentration of half-maximal effect; % of control where 0% means no effect; nearly all actives have a fitted effect of over 55% in size
#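 Quantitative HTS format with DMSO vehicle controls; 48 hr drug incubation at 37 C, then 40 min Hoechst staining and scanning imager measurement at 405 nm excitation.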
# Starred values were filed as active, the others as inactive; ? = inconclusive; · = no result shown; ! = repeats disagree; [ ] = remark or other dose. Unless noted, calls come from the whole dose curve; as a rule, active = well fitted curve in the direction sought with a large enough effect; inconclusive = small, poorly fitted or top-dose-only effect, or another doubt; inactive = no such curve, though single readings can be large; an effect the other way counts as inactive or inconclusive.
SMILES,TDP1 cell noCPT,MCF10A rereplic,TDP1 cell CPT,IL1B secr inh,BCR signal inh,SW480 rerep
C/C(=N\NC(=O)COc1cccc(Br)c1)c1ccc2c(c1)OCCO2,-2.9%,-3.0%,-0.6%,-29.8,-10.1%,-3.2%
O=c1c2ccccc2nc(-c2ccccc2)n1Cc1ccccc1,25.9µM*,?,-19.8%,-15.2,4.6%,-2.7%
COc1ccc(C(=O)c2oc3ccccc3c2NC(C)=O)cc1,?,40.4%,?,-12.0,?,?
CCn1c(=O)cc(SCC(=O)N2CCN(c3ccccc3F)CC2)c2ccccc21,25.9µM*!,?,?,-17.2,?,-3.0%
CCOC(=O)C1=C(c2ccc(OC)cc2)OC(N)=C(C#N)C1c1cccnc1 (stereo not given),?,4.6%,3.5%,34.0,0.6%,3.6%
Cc1cc(C)c(S(=O)(=O)Nc2ccccc2)c(C)c1,?,9.1%,?,6.8,·,3.9%
COCCN(CCOc1cc(C)cc(C)c1)Cc1ccc(Cl)cc1,-19.0%,18.4µM*,?,6.9,?,?
COc1cccc(/C=N/NC(=O)c2ccc(=O)n(C)c2)c1OC,9.1%,-4.2%,20.9%,19.7,?,-3.1%
O=S1(=O)CC(N2CCN(Cc3ccccc3F)CC2)CN1Cc1cn(Cc2ccc(Cl)cc2)nn1 (stereo not given),13µM*,·,18.4µM*,-1.5,·,·
O=C(N/N=C/c1ccc(-c2cccc(C(F)(F)F)c2)o1)c1cccc(F)c1,14.1µM*,?,17.8µM*,-0.2,?,?
CC(=O)N1CCC2(CC1)C/C(=N\NC(=S)Nc1ccccc1F)c1cc(O)ccc1O2,-14.0%,?,-17.7%,-76.0*,?,?
Cc1ccc(C(C)C)c(OCC(=O)Nc2ccccc2N2CCN(C)CC2)c1,14.6µM*,?,?,-58.7*,?,-1.0%
CCOCc1cc(CN2CCN(c3cccc(C(F)(F)F)c3)CC2)c(O)c2ncccc12,6.51µM*,·,6.51µM*,·,·,·
CCCCn1c(-c2csc(CC)c2)n[nH]c1=S,?,3.2%,20.6µM*,15.5,?,-8.1%
Cc1ccccc1Nc1nc(-c2sc(NC(=O)c3ccco3)nc2C)cs1,?,-0.9%,?,-1.8,?,-25.5%
Cc1ccc(-c2nc(C(=O)NCCCN3CCOCC3)cc3c2[nH]c2ccccc23)cc1,3.26µM*,?,3.26µM*,-52.0*,?,?
O=C(CCCCCl)Nc1c2c(nc3ccccc13)CCC2,-1.0%,7.5%,-25.5%,-7.3,-0.9%,-47.0%[1.84 µM]
COc1ccc(-c2oc(=O)c3cc(OC)c(OC)cc3c2/C=C/c2ccc([N+](=O)[O-])cc2)cc1,?,-1.1%,?,-2.3,-0.3%,-8.1%
CCOC(=O)[C@]12CCCC=C1N(Cc1cccc3ccccc13)C(=O)[C@H](CC(=O)N1CCCCC1)C2,25.9µM*,·,18.4µM*,-22.7,·,·
CC(C)C1C(=O)N(Cc2cn(CCC3OCCO3)nn2)CCS(=O)(=O)N1Cc1ccc(-c2cccc(CO)c2)cc1 (stereo not given),23.1µM*,·,?,0.0,·,·
Oc1ccc(/C=N/NC(=S)Nc2cccnc2)cc1O,-4.6%,-2.1%,17.2%,57.5,?,-1.2%
NCc1csc(NC(=O)Nc2cccc(C(F)(F)F)c2)n1,23.1µM*,·,16.4µM*,-18.2,·,·
